Screening results deposited in PubChem by several laboratories.
This is a sample that favours compounds with a hit; in the whole collection about 3.6% have one here.
A3G deaminase – APOBEC3G (human) deaminase inhibition | Q9HC16 | recombinant A3G, ssDNA deamination FAM/TAMRA fluorescence | inhibition, % at 20 µM | 0.28% of 330,000 active | AID 493012;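 active = inhibition of at least 40% at 20 µM, with no more than 30% in the related APOBEC3A deaminase screen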;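 also: plate controls were DMSO wells with A3G for no effect and wells lacking A3G enzyme for full effect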
Target sequence (Q9HC16 whole entry, looked up): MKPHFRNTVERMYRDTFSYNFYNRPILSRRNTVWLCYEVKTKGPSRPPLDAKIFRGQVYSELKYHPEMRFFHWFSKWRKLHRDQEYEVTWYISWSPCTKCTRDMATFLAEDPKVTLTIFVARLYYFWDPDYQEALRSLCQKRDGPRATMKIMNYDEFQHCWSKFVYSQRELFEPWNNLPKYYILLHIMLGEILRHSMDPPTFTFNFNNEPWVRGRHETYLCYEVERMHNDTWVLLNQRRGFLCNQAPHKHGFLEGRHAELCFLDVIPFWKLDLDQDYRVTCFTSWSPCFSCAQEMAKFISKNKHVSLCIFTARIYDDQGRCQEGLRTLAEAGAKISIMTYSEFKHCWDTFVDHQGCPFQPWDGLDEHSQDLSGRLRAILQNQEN
MITF TRPM1 HTS – activators of MITF-driven TRPM1 promoter activity in SK-MEL-5 cells | 0.75% of 300,000 active | SK-MEL-5 TRPM1-promoter luciferase, 24 h; % of positive control, neutral wells = 0 | AID 588334 | activation, % at 12.5 µM;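 active = mean activation of at least 80% with every replicate also reaching 80%; inconclusive = mean reaches 80% but some replicate falls short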;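 also: 0% = neutral control wells and 100% = parthenolide positive control wells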
Wnt act – activators of Wnt/beta-catenin signaling | activation, % at 9.35 µM | Wnt/beta-catenin reporter cell assay, activator, plate reader | 1.2% of 300,000 active | AID 743398; in the data active = activation above about 30%, passing the limit was not always enough; inconclusive = no clear call, values can overlap the other calls;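 also: 0% = neutral control wells and 100% = positive control wells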
PHOSPHO1 block – PHOSPHO1 (human) inhibition | Q8TCT1 | recombinant PHOSPHO1, absorbance phosphatase assay | inhibition, % at 13.3 µM | 1.1% of 290,000 active; in the data active = inhibition above about 60%
Target sequence (Q8TCT1 whole entry, looked up): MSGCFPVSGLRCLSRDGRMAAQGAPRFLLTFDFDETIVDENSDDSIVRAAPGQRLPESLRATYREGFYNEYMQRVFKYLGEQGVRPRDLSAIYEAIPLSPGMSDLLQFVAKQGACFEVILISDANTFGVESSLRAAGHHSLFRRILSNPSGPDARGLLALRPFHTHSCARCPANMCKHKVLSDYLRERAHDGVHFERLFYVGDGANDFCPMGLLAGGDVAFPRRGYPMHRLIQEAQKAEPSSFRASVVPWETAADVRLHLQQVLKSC
esBAF inh – inhibitors of esBAF chromatin remodeling in mouse ES cells. AID 602393. 2% of 350,000 active. reporter increase, % at 12.5 µM. Bmi1-luciferase knock-in reporter, 24 h; 100% = twice the neutral-well signal; in the data active = activation above about 40%; inconclusive = no clear call, values can overlap the other calls;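 also: 0% = median of the plate's neutral control wells and 100% = double that signal; a rise in the Bmi1 reporter signal indicates esBAF inhibition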
APOBEC3A inh – human APOBEC3A DNA deaminase inhibition. recombinant A3A, FAM/TAMRA ssDNA deamination fluorescence. P31941. inhibition, % at 20 µM. AID 493011. 0.41% of 330,000 active;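 active = at least 40% inhibition at 20 µM here, with at most 30% in a related deaminase screen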;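 also: plate controls were A3A with DMSO for no effect and wells lacking A3A enzyme for full effect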
* hit, by the source's call; ? = inconclusive; nt = no result shown; ! = not active in a repeat.

SMILES	A3G deaminase	MITF TRPM1 HTS	Wnt act	PHOSPHO1 block	esBAF inh	APOBEC3A inh
CCOc1cc(/C=N/NC(=O)c2ccccn2)ccc1OC(=O)c1cccs1	-3	15	7	36	18	0
Cc1c(C(=O)c2ccccc2)oc2ccc3ccccc3c12	-1	nt	50*	-14	40	2
Cc1cc(C(=O)CSc2nnc(-c3cccnc3)n2-c2ccccc2F)c(C)n1C	-5	nt	-4	nt	5	1
COc1ccc2oc(=O)c(C(=O)Nc3cccc(C)c3)cc2c1	-4	72	17	29	77*	-3
C[C@H]1CCCCO[C@@H](CN(C)Cc2ccccc2)[C@@H](C)CN([C@@H](C)CO)C(=O)c2cc(NC(=O)CCC(F)(F)F)ccc2O1	nt	nt	nt	nt	-4	nt
O=C(Cc1ccccc1)Nc1nc(-c2ccc(F)c(F)c2)cs1	-9	29	4	32	16	0
O=C(C[C@H]1CC[C@H]2[C@@H](COC[C@H](O)CN2C(=O)Nc2ccc(Cl)cc2)O1)N1CCCCC1	nt	nt	nt	nt	21	nt
Cc1nc(-c2ccccc2)sc1C(=O)/C=C/c1ccc(Cl)cc1	0	-12	nt	50	-5	-2
COC(=O)c1sccc1-c1ccc(C(=O)Nc2cccc(Cl)c2)o1	-7	nt	nt	28	51*	-2
Cc1oc(-c2ccoc2)nc1CN(CC1CCC(=O)N1)C(C)C (stereo unspecified)	-8	7	-1	40	-2	-1
C[C@H]1CN([C@@H](C)CO)C(=O)c2cccc(NC(=O)c3cnccn3)c2O[C@H]1CN(C)S(=O)(=O)c1cccs1	nt	nt	nt	nt	-2	nt
Cc1cs/c(=N/C(=S)Nc2ccccc2)n1C	2	102*	5	-37	nt	1
O=C(O)c1cc(N/N=C/c2cccc3ccccc23)ccc1Cl	-1	100*	27	-6	80*	1
Cc1nc(N)sc1-c1csc(NCc2ccccc2)n1	2	8	nt	67*	nt	0
Clc1ccc(OCc2nnc(-c3ccccc3Br)o2)c(Cl)c1	-7	106*	19	24	79*	-7
CCOc1ccc(-c2n[nH]c(=S)o2)cc1	11	-7	-1	52	nt	2
CCOC(=O)C(Cc1c[nH]c2ccccc12)NC(=O)c1ccccc1Br (stereo unspecified)	-8	nt	13	39	74*	-5
N#Cc1cccc(Cn2nnc(-c3ccccc3)n2)c1	-3	30	0	14	24	0
C[C@@H]1CN([C@@H](C)CO)C(=O)c2cccc(NS(=O)(=O)c3ccc(Cl)cc3)c2O[C@@H]1CN(C)Cc1ccncc1	nt	nt	nt	nt	-1	nt
O=[N+]([O-])c1cccc(-c2nnc(-c3ccc4c(c3)OCO4)o2)c1	-6	22	-2	-3	nt	-3
O=C(NCc1ccccc1Cl)c1cc2ccccc2oc1=O	-6	nt	9	46	13	-8
COc1ccc(CN(C)C[C@H]2Oc3ccc(NC(=O)Nc4ccccc4)cc3C(=O)N([C@H](C)CO)C[C@@H]2C)cc1	nt	nt	nt	nt	-7	nt
CCCNC(=O)N(C)C[C@@H]1Oc2cc(-c3cncnc3)ccc2S(=O)(=O)N([C@H](C)CO)C[C@H]1C	nt	nt	nt	nt	-4	nt
COc1ccc(/C=C2\SC(=S)N(CC3CCCO3)C2=O)cc1 (stereo unspecified)	-3	nt	11	4	nt	2
Cc1ccc(NC(=O)c2cn(-c3cccc(C)n3)cn2)cc1	-1	106*	nt	28	26	0
SMILES	A3G deaminase	MITF TRPM1 HTS	Wnt act	PHOSPHO1 block	esBAF inh	APOBEC3A inh
Cc1ccc(NC(=O)c2ccc(C(C)(C)C)cc2)cc1[N+](=O)[O-]	-8	121*	nt	14	nt	0
O=C1CCC(=O)N1c1ccc(CSc2nc3ccccc3[nH]2)cc1	-7	nt	nt	35	42*	-1
Cn1c(/C=C/c2ccccc2[N+](=O)[O-])nc2ccccc2c1=O	-3	nt	-1	29	25	-2
COc1c(OC(C)=O)ccc(/C=C/c2ccc3cccc(OC)c3n2)c1[N+](=O)[O-]	-8	17	32*	-26	nt	1
CC(C)C(=O)Nc1cccc(C(=O)Nc2nnc(C(C)C)s2)c1	-8	91*	nt	13	9	-5
O=C(N/N=C/c1ccc(N2CCOCC2)cc1)c1ccccn1	-5	67	36*	2	nt	-2
Cc1cccc(Nc2nc(-c3ccc(F)c(C)c3)cs2)n1	-3	66	46*	28	58*	1
O=C(/C=C/c1ccc(F)cc1)NCCC1=CCCCC1	-2	nt	65*	-18	78*	2
CCCn1cc(NC(=O)c2cc(-c3ccccc3)on2)cn1	1	13	nt	-18	53*	4
CN1C(=O)c2cc(NC(=O)Nc3cccc(Cl)c3)ccc2OC[C@H]2O[C@@H](CC(=O)O)CC[C@H]21	nt	nt	nt	nt	-2	nt
COc1ccc(CC(N)c2csc(NC(=O)Nc3ccc(OC)cc3)n2)cc1 (stereo unspecified)	nt	nt	-1	nt	5	nt
O=C(Nc1nc2c(s1)CCCC2)c1cccs1	-1	45	nt	-12	-12	0
c1ccc(-c2nc3ccccc3s2)nc1	-2	58	59*!	-3	11	3
CC(C)(C)C(=O)N/C(N)=N/c1nc2ccccc2o1	-4	?	65*	10	15	-2
C[C@@H]1CCCCO[C@@H](CN(C)C)[C@@H](C)CN([C@@H](C)CO)C(=O)c2cc(NS(=O)(=O)c3ccc(F)cc3)ccc2O1	nt	nt	nt	nt	-2	nt
COc1ccc(-c2cnc3c(-c4ccc(F)cc4)cnn3c2N)cc1	-5	59	43*	33	?	-2
Cc1ccc(C(=O)NCc2ccccn2)cc1Cl	-3	31	-3	60*	19	-2
CC(=O)c1cccc(Nc2nc(N3CCOCC3)nc(N3CCOCC3)n2)c1	-4	18	0	44	-3	0
O=C(Cc1ccc(-c2ccccc2)cc1)Nc1ccccn1	-5	69	26	30	43*	0
COc1ccc(-n2nc([N+](=O)[O-])c(=NCc3cccnc3)n2O)cc1	-4	-1	7	-9	-6	-1
CCOC(=O)c1sc(N/N=C/c2cccc(C)c2)nc1C	-12	99*	18	30	58*	-5
COc1ccc(OC)c(Nc2cc(C)c3ccccc3n2)c1	-12	-15	-3	nt	-6	-8
NC(=S)Nc1nc2ccccc2[nH]c1=O	-1	nt	4	66*	nt	7
Cc1[nH]c2ccccc2c1/C=N/NC(=O)CNC(=O)c1ccccc1	11	nt	1	32	nt	7
COc1ccc(S(=O)(=O)Nc2ccccc2OC)cc1NC(=O)c1cc2ccccc2oc1=O	-2	90*	nt	-12	nt	-2
CC(C(=O)Nc1ccc(F)c(F)c1)N1CCN(C)CC1 (stereo unspecified)	-6	-4	1	20	-2	-3
Cc1nn(-c2nc3ccccc3[nH]2)c(=O)c2ccccc12	nt	-96	-7	42	-86	nt
